The list is not random: actives were taken first. Their share in the collection is about 3.8%.
proKLK7 act – proKLK7 (human) activation, primary screen. P49862. activation, % at 7 µM. 370,000 compounds, 0.9% hits. purified proKLK7, EDANS-DABCYL substrate fluorescence; 100% is mature enzyme control, 0% vehicle;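 active = activation above the mean of all tested compounds plus 3 SD, computed per campaign excluding outliers beyond control limits, cut at about 13% in these data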
FGF22 binding – shifts melting point of recombinant human FGF22; Q9HCT0; recombinant FGF22 thermal shift, SYPRO orange fluorescence; percent of sucrose octasulfate shift, DMSO zero; activity (Tm shift, normalised), % at 9.99 µM; 340,000 compounds, 1.5% hits; AID 651658;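 active = mean Tm shift, scaled 0 neutral to 100 positive control, at about 1.3% or above, every replicate too, limit read from the data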
ADAM10 inh – inhibits human ADAM10; O14672; 370,000 compounds, 0.62% hits; inhibition, % at 7 µM; recombinant ADAM10, EDANS/DABCYL FRET peptide cleavage, 3 h;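 active = inhibition above a per-campaign cutoff equal to the mean of compounds falling between control-based bounds plus 3 SD, cut at about 20% in these data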;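 also: 0% = DMSO wells while the 100% control is not disclosed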
Target sequence (O14672 214-748 limits assumed): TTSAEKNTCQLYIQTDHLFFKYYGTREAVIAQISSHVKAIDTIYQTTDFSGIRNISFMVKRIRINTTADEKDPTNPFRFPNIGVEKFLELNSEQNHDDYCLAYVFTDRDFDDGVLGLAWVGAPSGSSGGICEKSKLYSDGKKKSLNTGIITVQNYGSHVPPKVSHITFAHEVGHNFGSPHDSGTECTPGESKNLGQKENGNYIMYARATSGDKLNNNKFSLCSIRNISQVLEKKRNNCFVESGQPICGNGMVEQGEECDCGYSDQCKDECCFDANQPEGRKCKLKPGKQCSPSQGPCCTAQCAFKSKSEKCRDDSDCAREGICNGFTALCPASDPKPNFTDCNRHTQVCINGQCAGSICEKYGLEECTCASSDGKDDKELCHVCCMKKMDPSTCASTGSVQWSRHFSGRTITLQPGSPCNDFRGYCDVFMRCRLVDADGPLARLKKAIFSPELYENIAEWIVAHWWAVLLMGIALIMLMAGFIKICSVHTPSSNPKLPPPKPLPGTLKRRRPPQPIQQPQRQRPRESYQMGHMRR
Ecoli rRNA inh – inhibitors of bacterial rRNA selective over humanized ribosomes | GFP signal change (wild-type ribosome), % (concentration not given with the values) | 350,000 compounds, 1.6% hits | E. coli WT GFP vs humanized-ribosome RFP mutants, fluorescence, 24 h; stronger effect = lower value; DMSO median 0, no signal -100;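 active = significant combined selectivity score with lowered wild-type GFP, culture density cut under 30%, mutant RFP and density less affected; inactive = any of these conditions unmet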
ADAM17 inh – ADAM17 inhibition, QFRET primary screen | P78536 | recombinant ADAM17, EDANS/DABCYL FRET peptide cleavage | inhibition, % at 6.95 µM | 370,000 compounds, 0.83% hits | AID 720648;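 active = inhibition above the mean of compounds lying between control limits plus 3 SD, set per campaign, cut at about 8.5% in these data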;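 also: 0% = DMSO-only wells as the low control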
* = called active by the depositor.

What do the screens show for `C[C@@H]1C(=O)N[C@@H](c2ccc(F)cc2)CC=CC[C@H](C)Oc2ccccc2C(=O)N1C` (mixture of isomers)?
Ecoli rRNA inh: -1.5

Results for O=C(C1=C[C@@H](c2ccc(Br)cc2)C[C@@H](OCc2ccc(CO)cc2)O1)N1CCCC1 ?
FGF22 binding: -0.5

What do the screens show for `CC(=O)C(=Cc1ccc(Cl)cc1)C(=O)c1ccccc1`?
proKLK7 act: 0.2; FGF22 binding: 0.1; ADAM10 inh: -6.4; Ecoli rRNA inh: -35.0*; ADAM17 inh: -0.6

What do the screens show for `C[C@H](CO)N1C[C@H](C)[C@H](CN(C)C(=O)Nc2ccc(C(F)(F)F)cc2)Oc2ccc(NC(=O)Nc3ccc(C(F)(F)F)cc3)cc2C1=O`?
FGF22 binding: -0.5; Ecoli rRNA inh: 1.4

How did CCOC(=O)c1c(N2C(=O)Nc3ccccc3N2O)n[nH]c1-c1cccc(OC)c1 do in these assays?
proKLK7 act: 0.3; FGF22 binding: 42.9*; ADAM10 inh: 3.5; Ecoli rRNA inh: 0.0; ADAM17 inh: -1.6

What do the screens show for `C[C@@H]1CN([C@@H](C)CO)C(=O)Cc2cc(NC(=O)CCC(F)(F)F)ccc2O[C@H]1CN(C)C(=O)Nc1cccc2ccccc12`?
Ecoli rRNA inh: -0.9

Results for Cc1coc2c1c(C)cc1oc(=O)c(Cc3ccccc3)c(C)c12 ?
proKLK7 act: -0.1; ADAM10 inh: -4.4; ADAM17 inh: -3.3

How did C[C@@H]1CN([C@@H](C)CO)C(=O)Cc2cc(NC(=O)NC3CCCCC3)ccc2O[C@H]1CN(C)CC1CC1 do in these assays?
FGF22 binding: 0.2; Ecoli rRNA inh: -0.9

What do the screens show for `COc1cc(OC)c(OC)cc1/C=N/Nc1nc2ccccc2[nH]1`?
proKLK7 act: -4.2; FGF22 binding: 0.2; ADAM10 inh: -26.4; Ecoli rRNA inh: -39.0*; ADAM17 inh: -14.2

What do the screens show for `C[C@H]1CN([C@@H](C)CO)S(=O)(=O)c2ccc(C3=CCCCC3)cc2O[C@H]1CN(C)C(=O)c1ccncc1`?
FGF22 binding: -0.3; Ecoli rRNA inh: 0.1

How did Cc1ccc(Cl)cc1N1CCN(S(=O)(=O)c2ccc3[nH]c(=O)c(=O)[nH]c3c2)CC1 do in these assays?
proKLK7 act: 0.2; FGF22 binding: -0.2; ADAM10 inh: -7.2; Ecoli rRNA inh: -29.3*; ADAM17 inh: -3.3

What do the screens show for `O=C(Nc1nnc(-c2ccco2)o1)c1ccc(S(=O)(=O)N2CCCC2)cc1`?
proKLK7 act: 0.2; FGF22 binding: 43.1*; ADAM10 inh: -0.4; ADAM17 inh: 2.1

What do the screens show for `CCOC(=O)N1CCN(C(=O)c2cc3c(-c4cccc(OC)c4)nn(C)c3s2)CC1`?
proKLK7 act: -0.1; FGF22 binding: -0.4; ADAM10 inh: -22.7; Ecoli rRNA inh: -28.6*; ADAM17 inh: 0.5

How did COc1cc(C)ccc1OCCOCCOc1cccc2ccc(C)nc12 do in these assays?
proKLK7 act: 0.5; FGF22 binding: 0.1; ADAM10 inh: -5.6; Ecoli rRNA inh: -31.8*; ADAM17 inh: -7.2

How did Nc1ccccc1-c1ccccc1N do in these assays?
proKLK7 act: -22.2; FGF22 binding: 44.1*; ADAM10 inh: -3.3; Ecoli rRNA inh: 10.0; ADAM17 inh: -4.5

Results for COCCCNC(=O)Cc1c(C)c2c(cc(C)c3c(C(C)(C)C)coc32)oc1=O ?
proKLK7 act: -11.6; FGF22 binding: -0.3; ADAM10 inh: -432.3; Ecoli rRNA inh: -53.1; ADAM17 inh: -171.4

Results for COc1ccccc1-c1nc2c3ccccc3nc(=S)n2[nH]1 ?
proKLK7 act: 0.8; FGF22 binding: -0.5; ADAM10 inh: 7.3; Ecoli rRNA inh: -27.3*; ADAM17 inh: -0.4

What do the screens show for `O=C1N[C@H](Cc2ccccc2)COCc2cnnn2CC[C@H]1Cc1cccc(F)c1`?
Ecoli rRNA inh: 0.5

How did COc1ccc(S(=O)(=O)N[C@H]2C=C[C@H](CC(=O)NCCc3ccncc3)O[C@@H]2CO)cc1 do in these assays?
FGF22 binding: 0.0; Ecoli rRNA inh: 3.8

Results for CC(C)NC(=O)N(C)C[C@@H]1Oc2c(NS(C)(=O)=O)cccc2C(=O)N(C)C[C@@H]1C ?
Ecoli rRNA inh: 2.2

Results for O=C(NC(=S)Nc1ccccc1N1CCN(C(=O)c2ccccc2)CC1)c1ccccc1F ?
proKLK7 act: 0.4; FGF22 binding: -0.1; ADAM10 inh: -18.5; Ecoli rRNA inh: -4.9; ADAM17 inh: -3.9

What do the screens show for `COc1cccc(S(=O)(=O)N2CC[C@@H]3[C@H](CO)Nc4ccc(C#Cc5ccccc5)cc4[C@@H]32)c1`?
FGF22 binding: 0.8; Ecoli rRNA inh: -4.6

How did O=C1N=c2ccccc2=C1c1sc(=S)n(NC(=O)c2cccc(O)c2)c1O do in these assays?
proKLK7 act: 0.6; FGF22 binding: 16.7*; ADAM10 inh: -2.7; Ecoli rRNA inh: 2.7; ADAM17 inh: 0.8

Results for CN1CCN(/N=C/c2ccc(-c3ccccc3)cc2)CC1 ?
proKLK7 act: -0.7; FGF22 binding: 0.2; ADAM10 inh: 0.5; Ecoli rRNA inh: -3.2; ADAM17 inh: -1.2

What do the screens show for `C/C=C/c1ccc2c(c1)O[C@H](CN(C)C(=O)c1cnccn1)[C@H](C)CN([C@@H](C)CO)S2(=O)=O`?
FGF22 binding: 0.6; Ecoli rRNA inh: 0.9

Results for C[C@H](CO)N1C[C@H](C)[C@H](CN(C)Cc2ccc(C(=O)Nc3ccccc3N)cc2)Oc2ccc(NS(=O)(=O)c3ccc(Cl)cc3)cc2CC1=O ?
FGF22 binding: 0.2; Ecoli rRNA inh: -2.0

Results for CCN1CCN(C(=O)CSc2cc(=O)n(C)c3ccccc23)CC1 ?
proKLK7 act: -0.1; FGF22 binding: -0.2; ADAM10 inh: -2.4; Ecoli rRNA inh: -1.0; ADAM17 inh: -1.1

What do the screens show for `Cc1noc(C)c1NC(=O)N(C)C[C@H]1OCCCC[C@@H](C)Oc2ccc(NC(=O)Nc3cccc4ccccc34)cc2C(=O)N([C@@H](C)CO)C[C@H]1C`?
FGF22 binding: -0.3; Ecoli rRNA inh: -15.5*

What do the screens show for `CC1(c2cccc(Br)c2)NC(=O)N(CC(=O)Nc2ccc3c(c2)OCO3)C1=O` (stereo unspecified)?
proKLK7 act: 0.1; FGF22 binding: 0.4; ADAM10 inh: 5.4; Ecoli rRNA inh: -22.0*; ADAM17 inh: 2.2

Results for Cc1cc(C)c(C(=O)CN2C(=O)NC3(CCC(C)CC3)C2=O)cc1C (stereo unspecified) ?
proKLK7 act: 0.2; FGF22 binding: 0.6; ADAM10 inh: 0.0; Ecoli rRNA inh: 13.1; ADAM17 inh: -3.1

Results for CCOc1ccc(-c2nc(-c3cccs3)c(CC(=O)O)s2)cc1OC ?
proKLK7 act: 3.3; FGF22 binding: 0.0; ADAM10 inh: -142.7; Ecoli rRNA inh: -19.4*; ADAM17 inh: -53.3

What do the screens show for `CCOc1cc(/C=C(\C#N)C(=O)Nc2cccc(C(=O)O)c2)cc(Br)c1OC(=O)c1ccc(OC)cc1`?
proKLK7 act: 0.2; FGF22 binding: -0.1; ADAM10 inh: 12.0; Ecoli rRNA inh: -33.3*; ADAM17 inh: 2.8

How did COc1cc(Br)cc(/C=N/N(CCO)C2=NS(=O)(=O)c3ccccc32)c1OC do in these assays?
proKLK7 act: -0.9; FGF22 binding: -0.3; ADAM10 inh: 2.5; Ecoli rRNA inh: -21.5*; ADAM17 inh: 2.6

Screens: PubChem, several laboratories
